# JMJD2A Tudor: JMJD2A Tudor domain (human) inhibition. O75164. Potency, µM (titrated, usually from 114 µM), inactives show top-dose activity change, negative = inhibition, hits mostly inhibitors. AlphaScreen JMJD2A-Tudor / H3K4me3 peptide binding. 390,000 tested, 4.4% active; note: potency is the fitted concentration of half-maximal effect; % is set by controls: 0 for no effect and ±100 for the full control effect; nearly all actives have a fitted effect of over 50% in size
# BAZ2B inh: BAZ2B (human) inhibition; Q9UIF8; AlphaScreen BAZ2B-H3K14Ac peptide displacement; Potency, µM (titrated, usually from 114 µM), without a hit: top-dose activity change, negative = inhibition, actives largely listed as inhibitors; 360,000 tested, 4.4% active; note: potency is the fitted concentration of half-maximal effect; % is set by controls: 0 for no effect and ±100 for the full control effect; nearly all actives have a fitted effect of over 60% in size
#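 Protein-peptide AlphaScreen: BAZ2B 50 nM, b-H3K14Ac 50 nM, 1x PBS pH 7.4 + 0.01% Tween-20. Preincubation 30 min RT; cpd 30 min RT (top 110 uM); beads 20 min RT, light-protected.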
# HP1b chromo inh: inhibitors of HP1-beta chromodomain binding to methylated histone tails. AlphaScreen HP1-beta / biotin-H3K9me3 peptide binding. Potency, µM (highest dose often 114 µM), inactives show at the top dose activity change, negative = inhibition, actives largely listed as inhibitors. 390,000 tested, 0.56% active. AID 540317; note: potency is the fitted concentration of half-maximal effect; nearly all actives have a fitted effect of over 70% in size
# Target sequence (P83916 whole entry, looked up): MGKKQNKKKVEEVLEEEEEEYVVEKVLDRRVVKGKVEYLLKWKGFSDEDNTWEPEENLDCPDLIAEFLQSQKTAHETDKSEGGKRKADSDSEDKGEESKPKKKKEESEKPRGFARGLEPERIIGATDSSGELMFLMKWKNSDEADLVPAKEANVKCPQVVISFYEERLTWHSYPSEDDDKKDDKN
#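 HP1-beta protein (50 nM final) preincubated 30 min at room temperature with biotinylated H3(1-18)K9me3 peptide (50 nM) in PBS pH 7.4, 0.01% Tween-20, then compound added for 30 min. AlphaScreen streptavidin donor/nickel chelate acceptor beads (10 ug/mL final), 30 min dark, luminescence read.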
# Six1-Eya2 inh: blocks human Six1 binding to Eya2; AlphaScreen GST-Six1/His-Eya2 binding, biochemical; hits give low values; activity change, % (test concentration not listed); 360,000 tested, 0.56% active; AID 651725; in the data active = activity change below about -65%; inconclusive = mostly about -30% to -63%; note: % is set by controls: 0 for no effect and ±100 for the full control effect
#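 AlphaScreen luminescence read after one hour at 37 °C in darkness. Pin-transferred compounds met GST-Six1 and His-Eya2 protein (5X stock 250 nM/500 nM) plus glutathione donor and Ni-chelate acceptor beads (5X, 50 ug/mL).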
# CtBP-E1A blk: CtBP/E1A binding inhibition; AlphaScreen GST-E1A/His-CtBP binding, 1536-well; hits give low values; activity change, % (concentration not given with the values); 340,000 tested, 0.49% active; AID 651724; in the data active = activity change below about -65%; inconclusive = mostly about -30% to -63%; note: % is set by controls: 0 for no effect and ±100 for the full control effect
#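 Homogeneous bead-based format: GST-tagged E1A captured on glutathione donor beads, His-tagged CtBP on nickel acceptor beads; compounds precede bead addition by 2 h at 37 °C.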
# G9a block: blocks human histone lysine methyltransferase G9a; Q96KQ7; G9a H3K9 monomethylation, AlphaScreen, 2 h; Potency, µM (highest dose often 102 µM), inactives show at the top dose activity, negative = inhibition, actives largely listed as inhibitors; 350,000 tested, 8.8% active; note: potency is the fitted concentration of half-maximal effect; % is set by controls: 0 for no effect and ±100 for the full control effect; nearly all actives have a fitted effect of over 75% in size
# Target sequence (Q96KQ7 913-1193 limits assumed): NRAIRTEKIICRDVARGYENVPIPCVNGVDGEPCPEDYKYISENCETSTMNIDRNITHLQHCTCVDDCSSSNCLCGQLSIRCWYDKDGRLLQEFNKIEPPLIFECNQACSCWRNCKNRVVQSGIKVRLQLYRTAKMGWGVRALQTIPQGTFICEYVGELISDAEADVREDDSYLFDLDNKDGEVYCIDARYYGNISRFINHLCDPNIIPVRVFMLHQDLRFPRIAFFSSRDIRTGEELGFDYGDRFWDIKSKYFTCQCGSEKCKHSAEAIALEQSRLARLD
#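 AlphaScreen detection with an anti-monomethyl H3K9 antibody quantified product after a 2 h room-temperature reaction containing 500 nM biotinylated H3K9 peptide, 20 µM SAM and 20 nM enzyme, which had been preincubated 15 min with compound.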
# Starred values were filed as active, the others as inactive; ? = inconclusive; · = no result given; [ ] = remark or other dose. This is a sample that favours compounds with a hit; in the whole collection about 10% have one here. Unless noted, calls come from the whole dose curve; as a rule, active = well fitted inhibition curve with a large enough effect; inconclusive = small, poorly fitted or top-dose-only effect; inactive = no such curve, though single readings can be large or run the other way.
SMILES,JMJD2A Tudor,BAZ2B inh,HP1b chromo inh,Six1-Eya2 inh,CtBP-E1A blk,G9a block
CN1CCN(C(=O)c2ccc(NS(=O)(=O)c3cccc([N+](=O)[O-])c3)cc2)CC1,-13%,3%,-4%,3,3,45µM*
Cc1ccc(S(=O)(=O)N2CCN(c3nc(-c4cncn4C)nc4ccccc34)CC2)cc1,?,·,-2%,·,·,·
CC1CCN(CCCCOc2ccc(F)cc2)CC1,3.2µM*,?,?,2,3,?
CCc1ccc(C(=O)NNc2cc(Cl)cc(Cl)c2)cc1,-16%,-4%,20%,14,0,·
CC(C)(C)C(=O)Cn1c(=O)n(-c2ccc(Cl)cc2)c(=O)c2c3c(sc21)CCCC3,-5%,-2%,30%,·,·,-5%[59 µM]
CCCC(=O)C1=C(N2CCCC2)CC(C)(C)C(C(=O)OC)C1=O (centres undefined),-10%,3%,31%,1,0,·
COC(=O)c1cccc(N2C(=O)C(Cl)=C(N3CCOCC3)C2=O)c1,-32%,-9%,62%,1,0,50µM*
C=CCc1ccccc1OCCNCCCOC,2.5µM*,-35%,-36%,8,7,8.9µM*
COc1ccc(-c2cc(C)no2)cc1S(=O)(=O)N1CC(C)Oc2ccccc21 (centres undefined),-18%,?,14%,·,·,-20%[59 µM]
Cc1ccc2oc(C(=O)N(C)Cc3ccon3)c(C)c2c1,0%,2%,33%,14,·,89%
CCN1CCN(c2cc(C)c3cc(NC(=O)/C=C/c4ccc(C)cc4)ccc3n2)CC1,-15%,1%,20%,·,·,7%[59 µM]
CCc1nc(N(CC)CC)c2oc3ccccc3c2n1,9%,·,87%,14,15,2%[59 µM]
CCOC(=O)c1c(C)[nH]c(C)c1S(=O)(=O)N1CCCC(C(=O)N2CCN(c3ccc(Cl)cc3)CC2)C1 (centres undefined),?,?,-4%,·,·,-1%[59 µM]
COc1cc(C(=O)NC(=S)Nc2ccccc2N2CCOCC2)cc(OC)c1OC,?,40µM*,-10%,-12,-28,14µM*
Cc1cc(S(=O)(=O)Nc2cc3c(cc2Cl)n(C)c(=O)c(=O)n3C)ccc1F,-20%,-13%,0%,·,·,-7%[59 µM]
OCC[C@@H]1C[C@@H](O)[C@H](O)[C@]2(CCCc3ccccc3O2)O1,-6%,-30%,43%,12,0,-5%
Cc1ccc(CN=Cc2[nH]c3ccc(Br)c(Cl)c3c2O)cc1,50µM*,?,45µM*,-7,-3,28µM*
COc1cc(C(C)=O)ccc1OCC(=O)Nc1cc(Cl)ccc1-n1cncn1,-16%,5%,24%,0,3,-1%
O=C(NC(=S)Nc1cc(Cl)ccc1O)c1cccc(Br)c1,-10%,-4%,6%,-3,·,71µM*
O=C(N[C@@H](Cc1ccccc1)C(=O)O)c1cccnc1,-10%,-34%,45%,-2,1,50µM*
N#C/C(=C/c1ccc(N2CCCCCC2)o1)c1cccc(F)c1,40µM*,?,?,-15,-9,?
CCN(CC)S(=O)(=O)c1ccc2c(c1)nc(SCC(=O)N1CCOCC1)n2-c1ccccc1OC,-11%,?,10%,-2,-6,32µM*
Cc1ccc2[nH]c(CSc3nnc(C)s3)cc(=O)c2c1,-13%,6%,16%[57 µM],·,·,?
COc1ccccc1C(=O)NCC(=O)NC(C)c1ccc(-n2ccnc2)cc1 (centres undefined),-20%,-2%,10%,4,12,10µM*
COc1cc2c(cc1OC)/C(=C/C(=O)N1CCOCC1)NC(C)(C)C2,?,-17%,2%,5,-4,?
SMILES,JMJD2A Tudor,BAZ2B inh,HP1b chromo inh,Six1-Eya2 inh,CtBP-E1A blk,G9a block
COc1ccccc1/C=C1/SC(=S)N(C(C)C(=O)NC2C=CS(=O)(=O)C2)C1=O (centres undefined),6%,-28%,37%,-13,·,45µM*
Cc1ccc(NC(=O)c2ccc(=O)n(CC(=O)Nc3cc(C)cc(C)c3)n2)cc1,0%,3%,36%,·,·,-7%[59 µM]
CCCC(=O)Nc1ccc2c(c1)nc1n2CCOC1,-7%,5%,30%,1,-2,?
COC(=O)c1ccc(OCC2c3cc(OC)c(OC)cc3CCN2C(=O)C(C)C)cc1 (centres undefined),-13%,?,43%,·,·,-10%[59 µM]
COc1ccc(-c2nc3ccccc3o2)cc1NC(=O)COc1ccc(C(C)(C)C)cc1,-14%,1%,45%,·,·,-38%[59 µM]
O=C(CN1C(=O)CSc2ccc(S(=O)(=O)N3CCCC3)cc21)NCc1ccc(Cl)cc1,-17%,-15%,13%,·,·,4%[59 µM]
O=C(NNC1=NS(=O)(=O)c2ccccc21)c1ccc([N+](=O)[O-])cc1,-6%,-6%,11%,7,3,35µM*
O=C(Nc1ccc(Cl)cc1)N1CCC(c2ccccc2)C1 (centres undefined),-9%,9%,21%,7,2,10%
C/C(=N\OCC(=O)OCC(=O)N(C)c1ccccc1)c1ccc2c(c1)OCO2,5%,79µM*,35%,-3,·,9%[12.7 µM]
Cc1ccc(C2CC2c2n[nH]c(=S)n2-c2ccc(Cl)cc2)cc1 (centres undefined),-14%,-35%,-5%,-11,-7,22µM*
S=c1[nH]nc([C@@H]2C[C@H]2c2ccccc2)n1-c1ccccc1Cl,?,-23%,44%,-2,·,5µM*
O=C(/C=C1\C(=O)Nc2ccccc21)/C=C1\C(=O)Nc2ccccc21,?,45µM*,-1%,-2,-9,7.1µM*
COc1ccc(CNc2cccc3[nH]c(C(F)(F)F)nc23)cc1OC,?,50µM*,-26%,-2,·,-29%[2.33 µM]
COc1ccc(C(=O)N/C(=C/c2cccnc2)C(=O)Nc2cccc(C(C)=O)c2)cc1OC,56µM*,3%,1%,4,19,0%[12.7 µM]
CCOc1ccccc1C(=O)NCC(=O)N(C)CC(=O)Nc1ccc(N2CCOCC2)cc1,·,·,·,1,4,·
COc1cc(C)ccc1NC(=O)Cc1csc(NC(=O)Nc2ccccc2OC)n1,-31%,?,7%,-14,-5,13µM*
C=CCn1cc(/C=C/c2cc[n+](C)cc2)c2ccccc21,-12%,50µM*,-5%,5,·,50µM*
CCN(CC)c1nc(C#N)nc(N2CCOCC2)n1,-16%[57.1 µM],·,21%[57 µM],·,·,·
Cc1ccc(-n2c(SCC(=O)N3Cc4ccccc4CC3C(=O)O)nnc2-c2cccnc2)c(C)c1 (centres undefined),-3%,13%,56%,-2,6,45µM*
C=Cc1ccc(Cn2c(C(=O)O)c(CNCc3ccccc3)c3ccc(C)cc32)cc1,?,50µM*,0%,·,·,?
COc1ccc(OC)c(C(=O)CSc2nnc(-c3cccnc3)n2C)c1,-10%,-19%,24%,-3,2,18µM*
O=c1c2ccccc2sn1-c1ccc(Cl)c(S(=O)(=O)N2CCOCC2)c1,14µM*,·,?,·,·,·
CCCS(=O)(=O)Nc1cccc(-c2cn3ccc(C)cc3n2)c1,-35%,?,2%,·,·,-31%[59 µM]
